Rows were chosen to be rich in hits. Some 3.8% of all compounds tested hit in one or more screens of this group.
mIDH1 inhibitor: blocks human mutant IDH1 R132H enzyme; Potency, µM (highest dose often 76.6 µM), without a hit: top-dose activity change, negative = inhibition, most hits filed as inhibitors; hit rate 0.093% among 390,000; IDH1-R132H enzyme, NADPH consumption, diaphorase/resazurin fluorescence; AID 602179; O75874; note: % is set by controls: 0 for no effect and ±100 for the full control effect; nearly all actives have a fitted effect of over 65% in size
Target sequence (O75874 whole entry R132H, stated change not applied): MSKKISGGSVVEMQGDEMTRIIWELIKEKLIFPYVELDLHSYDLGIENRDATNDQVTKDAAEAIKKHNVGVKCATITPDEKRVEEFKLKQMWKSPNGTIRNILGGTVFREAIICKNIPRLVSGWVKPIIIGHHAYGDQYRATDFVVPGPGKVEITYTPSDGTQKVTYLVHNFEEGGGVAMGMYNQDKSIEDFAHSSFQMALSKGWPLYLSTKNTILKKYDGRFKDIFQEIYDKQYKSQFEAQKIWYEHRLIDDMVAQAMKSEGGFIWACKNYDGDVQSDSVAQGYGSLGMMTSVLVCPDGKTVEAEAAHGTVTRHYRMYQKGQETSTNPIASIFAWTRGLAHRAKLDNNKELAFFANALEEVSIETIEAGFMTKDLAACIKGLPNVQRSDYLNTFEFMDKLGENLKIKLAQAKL
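IDH1-R132H (0.5 ug/mL) preincubated 30 min with compound, then NADPH (0.016 mM) and alpha-KG (2 mM) added; 80 min at RT, pH 7.5. Remaining NADPH coupled via diaphorase/resazurin to fluorescence (540/590 nm); concentration-response curves normalized to no-enzyme control.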
Nrf2 inh: blocks Nrf2 signaling | A549 ARE-Fluc reporter, luciferase luminescence, 18-24 h | Potency, µM (doses to about 46 µM), inactives show at the highest dose activity change, negative = inhibition, hits mostly inhibitors | hit rate 2.1% among 360,000 | AID 504444; note: % is set by controls: 0 for no effect and ±100 for the full control effect; nearly all actives have a fitted effect of over 60% in size
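Concentration-response testing used A549 ARE_Fluc cells at 5000 cells/well. Following an 18-24 h compound incubation, viability was read by fluorescence (Ex 405/Em 525) and luciferase output by luminescence.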
ELG1 repair inh: blocks ELG1-dependent DNA repair in HEK293T cells. hit rate 2.3% among 330,000. HEK293T ELG1-luciferase reporter, luminescence, 16 h; DNA damage induced by 5-fluorouridine. Potency, µM (series often up to 46.1 µM), for the others: at the top dose activity change, negative = inhibition, hits mostly inhibitors; note: % is set by controls: 0 for no effect and ±100 for the full control effect; nearly all actives have a fitted effect of over 55% in size
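Cells (2,000 per well) received 5-fluorouridine plus test compound or DMSO and were incubated 16 hr at 37 °C, 5% CO2. Luciferase activity was read by luminescence 30 min after ONE-Glo addition; signal suppression marked inhibition of damage-induced ELG1 function.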
A549 viability: A549 cytotoxicity, counter-screen for Nrf2 inhibitors. Potency, µM (highest dose often 46 µM), for the others: top-dose activity change, negative = cytotoxicity, hits mostly inhibitors. AID 504648. hit rate 0.16% among 390,000. A549 ARE-Fluc cells, CellTiter-Fluor viability, 18-24 h; note: % is set by controls: 0 for no effect and ±100 for the full control effect
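A549 ARE-Fluc cells in 5% FBS OPTI-MEM, 5000 cells/well, rested 2 h then exposed to compounds in concentration-response for 18-24 h at 37 °C. Viability by CellTiter-Fluor fluorescence (Ex 405/Em 525) after 30 min; luciferase luminescence (BugLite, 15 min, RT) read afterwards.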
Nrf2 ARE act: activates Nrf2 signaling | AID 624171 | AREc32 ARE-luciferase reporter (MCF7-derived line), luminescence, 24 h | hit rate 0.31% among 410,000 | Potency, µM (titrated, usually from 46.1 µM), inactives show at the top dose activation, hits mostly activators; note: % of control where 0% means no effect; nearly all actives have a fitted effect of over 65% in size
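AREc32_Fluc, 1000 cells/well, OPTI-MEM + 5% FBS, o/n 37 deg C 5% CO2; 23 nL cpd by pin tool, 24 hr; Steady-Glo 30 min RT, luminescence.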
The depositor's hits bear a star; ? = inconclusive; . = no result shown; [ ] = dose if it differs, or a comment. Calls come from the whole dose curve; as a rule, active = well fitted curve in the direction sought with a large enough effect; inconclusive = small, poorly fitted or top-dose-only effect, or another doubt; inactive = no such curve, though single readings can be large; an effect the other way counts as inactive or inconclusive. Potency is the fitted concentration of half-maximal effect.

SMILES	mIDH1 inhibitor	Nrf2 inh	ELG1 repair inh	A549 viability	Nrf2 ARE act
O=C(Nc1ccc(Oc2ccc(NC(=O)c3ccco3)c(NC(=O)c3ccco3)c2)cc1)c1ccco1	0%	?	16µM*	-1%	2%
CCCOc1ccc(C(=O)Nc2cc3c(cc2N2CCCCC2)n(C)c(=O)n3C)cc1	-21%	0%	.	1%	-1%
CC(C)Cn1c(N)c(C(=O)NCC2CCCO2)c2nc3ccccc3nc21 (stereo not given)	5%	?	8.9µM*	?	4%
O=C(Nc1ccc(Cl)cc1)C1CCCN(c2ncnc3c2nc2n3CCCCC2)C1 (stereo not given)	15%	?	23µM*	-28%	-2%
CCOc1ccc(N(CC(=O)N2CCC(Cc3ccccc3)CC2)S(C)(=O)=O)cc1	-1%	26µM*	-1%	-7%	0%
Cn1c(SCC(=O)N/N=C/c2ccc([N+](=O)[O-])s2)nnc1-c1ccccc1	5%	21µM*	?	?	-1%
Cc1ccc(S(=O)(=O)/N=C(\N)Nc2nc(C)c3ccc(C)cc3n2)cc1	7%	8.2µM*	-18%	-7%[1.84 µM]	2%
CN(C)c1ccc2nc3ccc(=[N+](C)C)cc-3sc2c1	45%	12µM*	0.73µM*	?	-2%
CN(C)CCCN(C(=O)c1ccc(S(=O)(=O)N2CCc3ccccc3C2)cc1)c1nc2ccc(F)cc2s1	-1%	?	?	?	3%
Cc1csc(NC(=O)/C=C/c2ccco2)n1	4%	?	?	-4%	1.8µM*
COc1ccc(CCNC(=O)c2ccc(Cn3c(SCc4ccccc4)nc4cccnc43)cc2)cc1	-1%	-15%	.	-10%	1%
COc1ccc(NC(=O)CN(C)C(=O)C2(c3ccccc3)CCCC2)cc1	4%	8.2µM*	?	-4%	-1%
CCCCn1c(N)c(N(CCC(C)C)C(=O)CCCc2nc3ccccc3s2)c(=O)[nH]c1=O	12%	12%	-14%	0%	-1%
COc1cc(NC(=O)CCN2CCN(c3ccccc3)CC2)cc(OC)c1	.	3%	.	0%	.
CCCC1(c2ccccc2)NC(=O)N(CC(=O)NCC2COc3ccccc3O2)C1=O (stereo not given)	-2%	-8%	-2%	16%	0%
Cc1ccc(S(=O)(=O)N2C(=O)c3cccc4cccc2c34)cc1	19%	15µM*	?	?	0%
O=C(Cn1c(-c2cccs2)cc2cc(Cl)ccc21)NCc1ccccc1	-3%	?	.	-3%	8%
COc1c(O)ccc(/C=N\NC(=O)c2ccc3c(c2)OCO3)c1[N+](=O)[O-]	-3%	12µM*	?	-1%	0%
Cc1cc2c(s1)c1cnn(Cc3c(C)cc(F)cc3C)c(=O)c1n2C	.	7%	.	3%	.
COc1cc(NC(=O)CSc2nnc3n2C(C)(C)Cc2ccccc2-3)cc(OC)c1	-6%	?	22µM*	7%	0%
Cc1nc(N2CCC(C)CC2)c2c(C)c(C(=O)Nc3ccc(C(F)(F)F)cc3)sc2n1	10%	21µM*	-10%	?	0%
Cc1ccc(S(=O)(=O)c2c(N)n(Cc3ccco3)c3nc4ccccc4nc23)cc1	0%	18µM*	-11%	.	3%
O=C(COc1ccc(S(=O)(=O)N2CCOCC2)cc1)Nc1ccc(Br)cc1	11%	?	?	6%	1%
Nc1c(Cl)cc(N=Nc2ccccc2)cc1Cl	-4%	?	.	-10%	6.3µM*
NNC(=O)c1[nH]c2ccc(Br)cc2c1-c1ccccc1	?	3%	?	?	2%
SMILES	mIDH1 inhibitor	Nrf2 inh	ELG1 repair inh	A549 viability	Nrf2 ARE act
BrC(/C=N/Nc1nc(N2CCOCC2)nc(N2CCOCC2)n1)=C/c1ccccc1	-1%	-14%	12µM*	2%	?
O=C(c1cc(-c2ccncc2)nc2ccccc12)N1CCN(c2ccccc2O)CC1	2%	-3%	?	4%	2%
Cc1ccc(C)c(Cn2nnc3c(=O)[nH]c(C4CCN(S(=O)(=O)c5ccc(S(=O)(=O)N(C)C)cc5)CC4)nc32)c1	0%	?	-17%	5%	-1%
O=C1c2cccc3cc([N+](=O)[O-])cc(c23)C(=O)N1/N=C/c1ccc(O)cc1O	9%	?	-13%	23µM*	28%
C=CCNC(=O)c1c(N)n(-c2cccc(S(N)(=O)=O)c2)c2nc3ccccc3nc12	1%	.	9.2µM*	?	3%
O=C(Cc1ccc2c(c1)OCCO2)Nc1cc(C(F)(F)F)ccc1N1CCOCC1	4%	?	-16%	-9%	-1%
Cn1nnnc1Sc1ncnc2scc(-c3ccc([N+](=O)[O-])cc3)c12	.	18µM*	7.3µM*	?	?
Cc1nn(C(C)C(=O)NCc2ccccc2F)c(=O)c2nn(-c3ccccc3)c(C)c12 (stereo not given)	-10%	2%	1%	0%	0%
Cc1ccc(S(=O)(=O)NCCC2=CCCCC2)cc1C(N)=O	-9%	10µM*	-14%	-5%	-1%
c1ccc2c(c1)CCN(c1nc3ccccc3n3cnnc13)C2	1%	15%	?	-7%	13µM*
COc1ccccc1NC(=O)CN1CCN(C2c3ccccc3-c3ccccc32)CC1	7%	.	3.7µM*	-21%	0%
Cc1cc(C(=O)N/N=C/c2ccc([N+](=O)[O-])s2)c2ccccc2n1	4%	?	21µM*	?	0%
O=C(Cn1cnc2ccccc2c1=O)Nc1ccc(S(=O)(=O)N2CCOCC2)cc1	7%	6%	-1%	0%	0%[9.22 µM]
O=C(CN1CCCC1)Nc1nnc(-c2cccs2)s1	7%	?	?	-5%	11µM*
COc1ccccc1N1CCN(C(=O)CN2C(=O)c3cccc4cccc(c34)C2=O)CC1	-1%	-21%	?	4%	0%[9.22 µM]
CCOc1ccc(CCNC(=O)c2cc3sc(CC)cc3n2C)cc1OCC	-9%	18µM*	.	0%	1%
C=CCOC(=O)C(C#N)c1nc2ccccc2nc1N1CCN(c2ccccc2OC)CC1 (stereo not given)	1%	-9%	13µM*	-9%	0%
COc1ccc(S(=O)(=O)NCC(c2ccco2)S(=O)(=O)c2cccs2)cc1OC (stereo not given)	-3%	.	.	-1%	10%
CCNC(=S)N(CCc1c(C)[nH]c2ccc(Cl)cc12)Cc1ccco1	0%	21µM*	-18%	?	-2%
CN(C)c1ccc(P(=O)(OC2CCCCC2)C(O)c2cccnc2)cc1 (stereo not given)	0%	4%	2%	.	0%
Cc1cccc(NC(=O)CN2CCN(C(=O)CN3C(=O)NC4(CC(C)CC(C)(C)C4)C3=O)CC2)c1C (stereo not given)	3%	16µM*	.	-11%	0%

Source: PubChem BioAssay (National Center for Advancing Translational Sciences (NCATS))
